# PubChem BioAssay (Tox21)
# Values without a mark were called inactive. Results filed as inconclusive are left out. A call without a number means that no potency is given here. Active and inactive are the calls of the source. Unless noted, the call rests on the fitted dose curve; in most records, active means well fitted curve in the direction sought with a large enough effect in the repeat runs; inconclusive means weak or mixed curves; inactive means no such curve, though single readings can be large; an effect the other way counts as inactive or inconclusive.
# Assays:
# [1] = A CellTox Green Cytotoxicity Assay to monitor cytotoxicity in HepG2 cells - 32 hour (AID 1224883); further: nearly all actives have a fitted effect of over 50% in size
# Method in brief: (§1)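 Measurements at 0, 8, 16, 24, 32 and 40 h of treatment captured CellTox Green fluorescence in HepG2 cells that had been co-plated with reagent and preincubated 5 h at 37 C/5% CO2.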
# [2] = A CellTox Green Cytotoxicity Assay to monitor cytotoxicity in HEK293 cells - 8 hour (AID 1224884); further: nearly all actives have a fitted effect of over 35% in size
# Method in brief: (§2)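 Tox21 screen in HEK293: membrane-impermeant cyanine dye fluoresces on binding dead-cell DNA; compound pinned 5 h post-seeding, plates held at 37 C, signal read repeatedly through 40 h.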
# [3] = qHTS RealTime-Glo MT Cell Viability Assay in HepG2 cells - 16 hour (AID 1224885); further: nearly all actives have a fitted effect of over 50% in size
# Method in brief: (§3)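 Luminescence read-out: viable HepG2 cells reduce a prosubstrate to a NanoLuc substrate, giving a signal proportional to live cell number. Reads taken at 0, 8, 16, 24, 32 and 40 h of compound exposure at 37 C.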
# [4] = qHTS RealTime-Glo MT Cell Viability Assay in HEK293 cells - 24 hour (AID 1224886); further: top concentration of the series differs between compounds; nearly all actives have a fitted effect of over 50% in size
# Method in brief: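 Nonlytic real-time viability readout: viable cells convert prosubstrate to NanoLuc substrate, giving luminescence proportional to live cell number. HEK293, 600 cells/well, compound added after 5 h, continuous culture at 37 C.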
# [5] = qHTS RealTime-Glo MT Cell Viability Assay in HEK293 cells - 8 hour (AID 1224887); further: top concentration of the series differs between compounds; nearly all actives have a fitted effect of over 50% in size
# Method in brief: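 HEK293 + NanoLuc + prosubstrate, 600 cells/well; 5 h, 37 C/5% CO2; compound 23 nL in DMSO by pintool; 37 C; luminescence read at 0, 8, 16, 24, 32 and 40 h time points.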
# [6] = A CellTox Green Cytotoxicity Assay to monitor cytotoxicity in HEK293 cells - 16 hour (AID 1224888); further: nearly all actives have a fitted effect of over 35% in size
# Method in brief: as §2
# [7] = qHTS RealTime-Glo MT Cell Viability Assay in HepG2 cells - 0 hour (AID 1224889); further: nearly all actives have a fitted effect of over 50% in size
# Method in brief: as §3
# [8] = A CellTox Green Cytotoxicity Assay to monitor cytotoxicity in HepG2 cells - 8 hour (AID 1224890); further: nearly all actives have a fitted effect of over 45% in size
# Method in brief: as §1
# [9] = qHTS assay to identify small molecule antagonists of the estrogen receptor alpha (ER-alpha) signaling pathway using the BG1 cell line in the presence of 0.1 nM 17-beta-estradiol - cell viability counter screen (AID 1259241); further: nearly all actives have a fitted effect of over 40% in size
# Method in brief: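 VM7Luc4E2 cells (endogenous full-length ER-alpha, 4xERE-luciferase), cultured 5 days in charcoal-stripped serum, exposed to compounds with 0.1 nM 17beta-estradiol (final) for 22 hr at 37C. Viability read in same wells as live-cell protease fluorescence after 30 min.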
# [10] = qHTS assay to identify small molecule antagonists of the androgen receptor (AR) signaling pathway using the MDA cell line in the presence of 0.5 nM R1881 - cell viability counter screen (AID 1259242); further: nearly all actives have a fitted effect of over 45% in size
# Method in brief: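 Concentration-response screen of compounds for toxicity in MDA-kb2 reporter cells: 16 hr at 37C with 0.5 nM R1881, endpoint live-cell protease fluorescence measured in the reporter wells.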
# [11] = molecular target: Estrogen receptor (Homo sapiens) (UniProt P03372); assay: qHTS assay to identify small molecule antagonists of the estrogen receptor alpha (ER-alpha) signaling pathway using the BG1 cell line in the presence of 0.1 nM 17-beta-estradiol (AID 1259244); further: nearly all actives have a fitted effect of over 50% in size
# Method in brief: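 Compounds were tested against 0.1 nM (final) 17beta-estradiol in VM7Luc4E2 cells, which express full-length ER-alpha and an ERE-luciferase reporter; luminescence was recorded following 22 h exposure.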
# [12] = qHTS assay to identify small molecule HDAC inhibitors (AID 1259364); further: potency means the concentration at half of the fitted maximal effect;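 further: wild-type HCT-116 cells with endogenous class I/II HDAC activity; nearly all actives have a fitted effect of over 45% in size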
# Method in brief: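 Screening used wild-type human colon HCT-116 cells incubated overnight, dosed with compounds for 2 hours, and assayed with a homogeneous luminogenic HDAC I/II reagent for 30 minutes at room temperature.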
# [13] = qHTS assay to identify small molecule HDAC inhibitors - cell viability counter screen (AID 1259365)
# Method in brief: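 Wild-type HCT-116 cells, 1,500/well, cultured overnight, then compound-treated 2 h at 37 C. Viability measured as ATP luminescence with CellTiter-Glo after 30 min at room temperature.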
# [14] = qHTS assay to identify small molecule agonists of the sonic hedgehog signaling (Shh) pathway - cell viability counter screen (AID 1259366); further: nearly all actives have a fitted effect of over 50% in size
# Method in brief: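 NIH/3T3-derived Gli1-Luc reporter cells, 2,000 per well, received compound after 4 h and were treated about 23 h at 37C. Viability measured in the same wells by CellTiter-Fluor fluorescence after 1 h.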
# [15] = qHTS assay to identify small molecule antagonists of the sonic hedgehog signaling (Shh) pathway - cell viability counter screen (AID 1259367); further: nearly all actives have a fitted effect of over 55% in size
# Method in brief: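 Cytotoxicity was assessed in parallel with Shh reporter activity by measuring live-cell protease fluorescence (CellTiter-Fluor) in NIH/3T3 cells stably carrying Gli1-Luc, treated with compound under conditioned medium stimulation for 23 hr plus 1 hr reagent incubation.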
# [16] = qHTS assay to identify small molecule agonists of the sonic hedgehog signaling (Shh) pathway (AID 1259368; calls by dose curve;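 further: NIH/3T3-derived 3T3Gli1-Luc cells carrying a stable Gli1-driven firefly luciferase reporter; series mostly up to about 92 µM; nearly all actives have a fitted effect of over 15% in size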)
# Method in brief: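 Hedgehog pathway agonism scored by increased firefly luciferase luminescence in 3T3Gli1-Luc cells treated 24 hr at 37 C; detection used a 30 min room-temperature reagent incubation.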
# [17] = qHTS assay to identify small molecule antagonists of the sonic hedgehog signaling (Shh) pathway (AID 1259369; calls by dose curve; further: nearly all actives have a fitted effect of over 45% in size)
# Method in brief: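 NIH/3T3 stable Gli1-Luc clone, 2,000 cells/well, 4hr settle; cpd + conditioned medium 24hr; Luc reagent 30min RT; luminescence.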
# [18] = molecular target: Estrogen receptor beta (Homo sapiens) (UniProt Q92731); assay: qHTS assay to identify small molecule agonists of the estrogen receptor beta (ER-beta) signaling pathway (AID 1259377; active means well fitted activation curve with a large enough effect in the signal ratio in the repeat runs, not every such curve was filed as active; the % refers to the signal ratio)
# Method in brief: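 ER-beta-UAS-bla HEK293T cells in medium with 2% charcoal-stripped FBS were exposed to compounds for 16 h at 37C. Beta-lactamase reporter activity was read as fluorescence after 2 h with LiveBLAzer B/G FRET substrate at room temperature.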
# [19] = qHTS assay to identify small molecule phospholipidosis (PLD) inducers (AID 1259344; active means well fitted curve in the direction sought with a large enough effect; an effect the other way counts as inactive or inconclusive)
# Method in brief: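 Cells (HepG2, 900 per well) attach for 4 h, receive LipidTOX Red and compound together, incubate 24 h at 37 C, are fixed 30 min with paraformaldehyde/Hoechst, then imaged at one site per well.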
# [20] = molecular target: Androgen receptor (Homo sapiens) (UniProt P10275); assay: qHTS assay to identify small molecule antagonists of the androgen receptor (AR) signaling pathway using the MDA cell line in the presence of 0.5 nM R1881 (AID 1259243); further: nearly all actives have a fitted effect of over 50% in size
# Method in brief: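 With R1881 held at 0.5 nM (final), compound effects on MMTV-luciferase expression in MDA-kb2 cells were scored by luminescence after a 16 hr, 37C incubation.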
# Chain of Estrogen receptor beta (Homo sapiens) (Q92731 whole entry, looked up): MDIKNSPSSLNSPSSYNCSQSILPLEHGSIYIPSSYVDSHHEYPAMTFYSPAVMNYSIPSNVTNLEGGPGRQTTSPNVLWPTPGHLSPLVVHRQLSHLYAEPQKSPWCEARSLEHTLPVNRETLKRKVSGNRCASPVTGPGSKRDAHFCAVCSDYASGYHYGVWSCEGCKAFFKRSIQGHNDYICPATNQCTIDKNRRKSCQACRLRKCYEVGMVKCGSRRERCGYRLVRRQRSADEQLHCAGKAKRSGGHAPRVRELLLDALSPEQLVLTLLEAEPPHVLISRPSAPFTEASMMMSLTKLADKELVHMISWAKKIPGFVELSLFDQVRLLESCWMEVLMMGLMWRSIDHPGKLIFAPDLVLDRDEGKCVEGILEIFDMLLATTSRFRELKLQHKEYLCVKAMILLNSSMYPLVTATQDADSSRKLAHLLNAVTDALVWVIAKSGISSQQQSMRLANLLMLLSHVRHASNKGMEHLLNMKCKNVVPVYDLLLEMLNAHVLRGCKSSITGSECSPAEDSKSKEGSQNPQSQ
# Chain of Estrogen receptor (Homo sapiens) (P03372 whole entry, looked up): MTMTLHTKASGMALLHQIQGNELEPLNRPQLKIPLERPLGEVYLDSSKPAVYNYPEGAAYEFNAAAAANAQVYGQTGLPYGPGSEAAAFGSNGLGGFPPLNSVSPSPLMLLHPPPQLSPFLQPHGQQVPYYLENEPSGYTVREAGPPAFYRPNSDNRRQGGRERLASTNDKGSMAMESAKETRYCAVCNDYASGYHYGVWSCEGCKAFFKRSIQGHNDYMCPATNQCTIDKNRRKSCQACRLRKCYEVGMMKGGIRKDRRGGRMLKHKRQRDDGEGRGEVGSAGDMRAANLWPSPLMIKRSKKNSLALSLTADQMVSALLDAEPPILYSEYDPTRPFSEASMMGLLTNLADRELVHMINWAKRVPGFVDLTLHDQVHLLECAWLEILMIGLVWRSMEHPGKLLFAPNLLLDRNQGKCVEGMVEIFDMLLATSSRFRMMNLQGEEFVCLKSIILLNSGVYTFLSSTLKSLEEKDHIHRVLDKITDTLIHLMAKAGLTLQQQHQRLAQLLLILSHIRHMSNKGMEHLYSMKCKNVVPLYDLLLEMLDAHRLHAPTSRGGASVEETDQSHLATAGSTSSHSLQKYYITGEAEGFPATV
# Chain of Androgen receptor (Homo sapiens) (P10275 whole entry, looked up): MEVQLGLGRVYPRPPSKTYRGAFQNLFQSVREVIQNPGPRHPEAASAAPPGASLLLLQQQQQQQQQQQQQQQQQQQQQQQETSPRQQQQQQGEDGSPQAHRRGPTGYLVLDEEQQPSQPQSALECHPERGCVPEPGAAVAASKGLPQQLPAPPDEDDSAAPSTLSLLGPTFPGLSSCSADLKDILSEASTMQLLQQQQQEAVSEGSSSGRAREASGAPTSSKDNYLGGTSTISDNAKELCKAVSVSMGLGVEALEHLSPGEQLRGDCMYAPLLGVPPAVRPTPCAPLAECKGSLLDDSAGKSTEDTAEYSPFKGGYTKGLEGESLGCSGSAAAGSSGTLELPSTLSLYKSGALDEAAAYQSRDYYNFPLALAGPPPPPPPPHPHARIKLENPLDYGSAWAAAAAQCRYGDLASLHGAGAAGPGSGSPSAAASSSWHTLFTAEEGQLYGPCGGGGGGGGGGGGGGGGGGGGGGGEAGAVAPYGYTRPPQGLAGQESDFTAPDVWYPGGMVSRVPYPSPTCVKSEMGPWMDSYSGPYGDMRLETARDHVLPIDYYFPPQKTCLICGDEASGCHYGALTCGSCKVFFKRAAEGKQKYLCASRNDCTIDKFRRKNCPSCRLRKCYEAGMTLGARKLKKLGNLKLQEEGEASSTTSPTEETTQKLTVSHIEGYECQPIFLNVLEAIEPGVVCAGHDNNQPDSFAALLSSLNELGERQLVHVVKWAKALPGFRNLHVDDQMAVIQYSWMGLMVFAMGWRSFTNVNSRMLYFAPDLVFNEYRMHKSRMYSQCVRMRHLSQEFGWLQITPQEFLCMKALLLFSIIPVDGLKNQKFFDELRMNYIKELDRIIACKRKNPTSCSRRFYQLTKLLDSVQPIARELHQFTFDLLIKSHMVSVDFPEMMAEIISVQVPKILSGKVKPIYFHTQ
Structure (SMILES),Potency [1],Potency [2],outcome [3],Potency [4],Potency [5],outcome [6],Potency [7],outcome [8],Potency [9],outcome [10],Potency [11],Potency [12],outcome [13],Potency [14],Potency [15],outcome [16],Potency [17],Potency [18],outcome [19],Potency [20]
Cc1ccc(C=O)cc1C,inactive,inactive,inactive,inactive,inactive,inactive,inactive,inactive,inactive,inactive,inactive,inactive,inactive,inactive,inactive,inactive,inactive,inactive,–,–
O=C(O)Cc1cn(-c2ccccc2)nc1-c1ccc(Cl)cc1,inactive,inactive,inactive,inactive,inactive,inactive,inactive,inactive,inactive,inactive,inactive,inactive,inactive,inactive,inactive,inactive,inactive,–,inactive,–
COC(=O)[C@@H]1[C@H]2C[C@H]3c4[nH]c5ccccc5c4CCN3C[C@@H]2CC[C@@H]1O,inactive,inactive,inactive,inactive,inactive,inactive,inactive,inactive,inactive,inactive,inactive,inactive,inactive,inactive,–,inactive,inactive,inactive,inactive,–
O=C(O)c1cc(Br)c(O)c(Br)c1,inactive,inactive,inactive,inactive,inactive,inactive,inactive,inactive,inactive,inactive,–,inactive,inactive,inactive,inactive,–,inactive,inactive,–,inactive
O=C(O)c1cc(Cl)cc([N+](=O)[O-])c1Cl,inactive,inactive,inactive,inactive,inactive,inactive,inactive,inactive,inactive,inactive,inactive,inactive,inactive,inactive,–,inactive,inactive,–,–,inactive
Nc1ncnc(Nc2ccccc2)n1,inactive,inactive,inactive,inactive,inactive,inactive,inactive,inactive,inactive,inactive,inactive,10.6 µM (active),inactive,inactive,inactive,inactive,inactive,inactive,inactive,–
CCCCCCCCC(=O)Cl,inactive,inactive,inactive,inactive,inactive,inactive,inactive,inactive,inactive,inactive,–,inactive,inactive,inactive,inactive,inactive,–,–,–,–
C[Si](C)(C)C,inactive,inactive,inactive,inactive,inactive,inactive,inactive,inactive,inactive,inactive,–,inactive,inactive,inactive,inactive,inactive,–,–,–,–
CC(=O)/C=C/C1C(C)=CCC(C)C1(C)C (stereo not drawn),inactive,inactive,inactive,inactive,inactive,inactive,inactive,inactive,inactive,inactive,inactive,inactive,inactive,inactive,inactive,inactive,–,inactive,–,–
NNc1nnc(NN)c2ccccc12,inactive,inactive,inactive,inactive,inactive,inactive,inactive,inactive,inactive,inactive,–,inactive,inactive,inactive,inactive,–,–,inactive,–,–
O=C(OCC1(COC(=O)c2cccnc2)CCCC(COC(=O)c2cccnc2)(COC(=O)c2cccnc2)C1O)c1cccnc1,inactive,inactive,inactive,inactive,inactive,inactive,inactive,inactive,inactive,inactive,–,inactive,inactive,–,–,inactive,–,–,–,–
CC(C(=O)O)c1ccc2c(c1)CC(=O)c1ccccc1S2 (stereo not drawn),inactive,inactive,inactive,inactive,inactive,inactive,inactive,inactive,inactive,–,inactive,inactive,inactive,inactive,inactive,–,inactive,–,–,inactive
CC(=O)NCCCCCC(=O)O,inactive,inactive,inactive,inactive,inactive,inactive,inactive,inactive,inactive,inactive,–,inactive,inactive,inactive,inactive,inactive,inactive,inactive,inactive,–
CNS(=O)(=O)CCc1ccc2[nH]cc(C3CCN(C)CC3)c2c1,inactive,inactive,inactive,inactive,inactive,inactive,inactive,inactive,inactive,inactive,–,inactive,inactive,inactive,–,inactive,–,inactive,–,–
C[C@@H](Oc1ccc(CNC(=O)c2cccnc2Oc2ccc3c(c2)OCO3)c(F)c1)C(=O)O,inactive,inactive,inactive,inactive,inactive,inactive,inactive,inactive,inactive,inactive,inactive,inactive,inactive,inactive,inactive,–,inactive,inactive,–,–
CC(C)c1ccc2cc(C(C)C)ccc2c1,inactive,inactive,inactive,inactive,inactive,inactive,inactive,inactive,inactive,–,inactive,inactive,inactive,inactive,inactive,inactive,inactive,inactive,–,inactive
CC1=C(C(=O)O)N2C(=O)[C@@H](NC(=O)[C@H](N)c3ccc(O)cc3)[C@H]2SC1,inactive,inactive,inactive,inactive,inactive,inactive,inactive,inactive,inactive,inactive,–,inactive,inactive,inactive,inactive,inactive,inactive,inactive,–,–
